G9a block: qHTS Assay for Inhibitors of Histone Lysine Methyltransferase G9a | 350,000 compounds, 8.8% hits | G9a H3K9 monomethylation, AlphaScreen, 2 h | AID 504332, 2011 | Histone-lysine N-methyltransferase EHMT2 (Homo sapiens), Q96KQ7 | Potency, µM (titrated, usually from 102 µM), inactives show at the top dose activity, negative = inhibition, usual class: inhibitors; note: % is set by controls: 0 for no effect and ±100 for the full control effect; nearly all actives have a fitted effect of over 75% in size
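Step 1: enzyme (final 20 nM) with compound, 15 min RT. Step 2: substrate peptide 500 nM and SAM 20 uM, 2 h RT. Step 3: anti-H3K9me1 antibody and AlphaScreen beads, 10 min, then plate read.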
Sfp inh: qHTS Assay for Inhibitors of Bacillus subtilis Sfp phosphopantetheinyl transferase (PPTase). 4'-phosphopantetheinyl transferase ffp (Bacillus subtilis), Q9F4F7. Biochemical Sfp PPTase activity, qHTS. Potency, µM, without a hit: largest response in the series, negative = inhibition, usual class: inhibitors. 310,000 compounds, 3.5% hits;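 note: the enzyme is Sfp with the accession as filed and its product quenches rhodamine fluorescence; 0% = enzyme reaction without inhibitor and -100% = no enzyme wells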
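Reaction rates are the 30-min fluorescence difference (ex 525, em 598 nm) in wells containing 15 nM Sfp, 5 uM rhodamine-CoA and 12.5 uM BHQ-2-YbbR at pH 7.6 with 10 mM MgCl2.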
HP1b binding inh: HTS for Inhibitors of HP1-beta Chromodomain Interactions with Methylated Histone Tails; AlphaScreen HP1-beta / biotin-H3K9me3 peptide binding; Potency, µM (series often up to 114 µM), for inactives: at the top dose activity change, negative = inhibition, actives largely listed as inhibitors; 390,000 compounds, 0.56% hits; AID 540317, 2011; note: nearly all actives have a fitted effect of over 70% in size
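HP1-beta protein (50 nM final) preincubated 30 min at room temperature with biotinylated H3(1-18)K9me3 peptide (50 nM) in PBS pH 7.4, 0.01% Tween-20, then compound added for 30 min. AlphaScreen streptavidin donor/nickel chelate acceptor beads (10 ug/mL final), 30 min dark, luminescence read.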
JMJD2A Tudor: qHTS Assay for Inhibitors of JMJD2A-Tudor Domain; Lysine-specific demethylase 4A (Homo sapiens), O75164; AlphaScreen JMJD2A-Tudor / H3K4me3 peptide binding; Potency, µM (top dose mostly 114 µM), without a hit: at the top dose activity change, negative = inhibition, usual class: inhibitors; 390,000 compounds, 4.4% hits; AID 504339, 2011; note: % is set by controls: 0 for no effect and ±100 for the full control effect; nearly all actives have a fitted effect of over 50% in size
BAZ2B inh: qHTS Assay for Inhibitors of BAZ2B; 360,000 compounds, 4.4% hits; AlphaScreen BAZ2B-H3K14Ac peptide displacement; Potency, µM (series often up to 114 µM), for inactives: at the highest dose activity change, negative = inhibition, hits mostly inhibitors; Bromodomain adjacent to zinc finger domain protein 2B (Homo sapiens), Q9UIF8; note: % is set by controls: 0 for no effect and ±100 for the full control effect; nearly all actives have a fitted effect of over 60% in size
Target sequence (Q9UIF8 whole entry, looked up, the tested form may be a part): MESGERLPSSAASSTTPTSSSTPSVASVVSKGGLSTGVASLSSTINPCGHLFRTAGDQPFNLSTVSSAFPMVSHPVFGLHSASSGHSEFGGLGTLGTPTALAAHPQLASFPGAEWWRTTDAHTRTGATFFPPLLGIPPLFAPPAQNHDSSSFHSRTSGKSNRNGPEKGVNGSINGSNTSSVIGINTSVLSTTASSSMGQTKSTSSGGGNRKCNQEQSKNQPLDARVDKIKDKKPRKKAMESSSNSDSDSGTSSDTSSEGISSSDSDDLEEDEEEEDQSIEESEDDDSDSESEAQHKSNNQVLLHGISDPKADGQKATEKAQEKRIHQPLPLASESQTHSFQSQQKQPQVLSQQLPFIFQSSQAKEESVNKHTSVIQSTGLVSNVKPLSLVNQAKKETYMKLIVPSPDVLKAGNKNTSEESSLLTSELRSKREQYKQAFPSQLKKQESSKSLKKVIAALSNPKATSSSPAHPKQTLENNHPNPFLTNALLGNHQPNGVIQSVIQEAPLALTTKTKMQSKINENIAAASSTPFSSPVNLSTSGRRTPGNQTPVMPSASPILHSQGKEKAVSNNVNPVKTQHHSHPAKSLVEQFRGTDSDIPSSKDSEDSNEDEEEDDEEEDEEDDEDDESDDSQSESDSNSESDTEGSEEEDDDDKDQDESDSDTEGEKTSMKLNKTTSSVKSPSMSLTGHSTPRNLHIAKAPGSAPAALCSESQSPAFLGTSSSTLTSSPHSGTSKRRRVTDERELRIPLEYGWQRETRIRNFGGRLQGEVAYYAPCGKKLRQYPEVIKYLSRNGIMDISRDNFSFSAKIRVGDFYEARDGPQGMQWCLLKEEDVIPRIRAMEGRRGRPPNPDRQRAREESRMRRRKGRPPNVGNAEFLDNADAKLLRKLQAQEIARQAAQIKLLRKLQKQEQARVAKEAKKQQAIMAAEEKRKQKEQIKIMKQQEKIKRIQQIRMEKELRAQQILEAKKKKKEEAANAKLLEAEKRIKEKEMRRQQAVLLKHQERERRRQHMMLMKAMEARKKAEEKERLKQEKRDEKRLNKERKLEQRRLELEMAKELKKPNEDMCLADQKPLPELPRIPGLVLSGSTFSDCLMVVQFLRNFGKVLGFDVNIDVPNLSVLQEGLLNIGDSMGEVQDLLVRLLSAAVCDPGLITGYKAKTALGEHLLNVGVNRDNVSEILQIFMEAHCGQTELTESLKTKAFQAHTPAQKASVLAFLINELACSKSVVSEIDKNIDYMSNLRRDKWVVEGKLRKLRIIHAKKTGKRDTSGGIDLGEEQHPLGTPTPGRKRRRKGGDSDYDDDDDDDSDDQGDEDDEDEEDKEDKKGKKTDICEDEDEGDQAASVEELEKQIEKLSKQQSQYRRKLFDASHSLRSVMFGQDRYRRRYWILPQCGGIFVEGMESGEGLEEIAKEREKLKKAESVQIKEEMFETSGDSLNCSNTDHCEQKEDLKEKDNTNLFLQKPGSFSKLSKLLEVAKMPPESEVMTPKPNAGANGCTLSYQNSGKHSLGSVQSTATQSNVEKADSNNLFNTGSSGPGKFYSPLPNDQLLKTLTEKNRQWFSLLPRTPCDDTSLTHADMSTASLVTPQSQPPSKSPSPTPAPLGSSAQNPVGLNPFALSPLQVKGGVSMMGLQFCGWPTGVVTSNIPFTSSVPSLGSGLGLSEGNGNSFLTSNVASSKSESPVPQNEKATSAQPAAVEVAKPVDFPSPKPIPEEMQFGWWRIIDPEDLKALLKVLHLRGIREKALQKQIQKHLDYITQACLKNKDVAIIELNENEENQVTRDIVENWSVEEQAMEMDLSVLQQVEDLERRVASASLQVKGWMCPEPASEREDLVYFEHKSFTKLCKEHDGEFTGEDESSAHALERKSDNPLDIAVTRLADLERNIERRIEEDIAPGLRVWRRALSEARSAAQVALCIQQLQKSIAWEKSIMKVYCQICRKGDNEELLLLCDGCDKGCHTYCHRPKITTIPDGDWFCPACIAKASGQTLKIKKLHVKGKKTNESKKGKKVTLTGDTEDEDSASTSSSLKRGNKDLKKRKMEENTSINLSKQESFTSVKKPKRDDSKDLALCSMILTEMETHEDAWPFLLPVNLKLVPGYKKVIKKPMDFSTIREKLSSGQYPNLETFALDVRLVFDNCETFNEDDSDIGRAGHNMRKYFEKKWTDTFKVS
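BAZ2B (50 nM) with biotin-H3(5-23)K14Ac peptide (50 nM) in PBS pH 7.4, 0.01% Tween-20, preformed 30 min, then compound 30 min at room temperature; top concentration 110uM. AlphaScreen streptavidin donor/nickel chelate acceptor beads (10 ug/mL final), 20 min dark, signal read.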
L3MBTL1 inh: qHTS Assay for the Inhibitors of L3MBTL1. AID 485360, 2010. Potency, µM (doses to about 57.1 µM), inactives show at the top dose activity, negative = inhibition, usual class: inhibitors. AlphaScreen L3MBTL1–H3K9me1 peptide binding. Lethal(3)malignant brain tumor-like protein 1 (Homo sapiens), Q9Y468. 230,000 compounds, 0.66% hits; note: % is set by controls: 0 for no effect and ±100 for the full control effect; nearly all actives have a fitted effect of over 60% in size
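First, the protein-peptide complex forms for 30 min at room temperature (L3MBTL1 50 nM, biotinylated H3K9me1 peptide 75 nM). Next, compounds are pin-transferred and incubated 30 min. Finally, AlphaScreen beads are added and read after 30 min.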
An asterisk follows results filed as active; ! = a repeat was not active; [ ] = remark or other dose. An excerpt weighted towards active compounds, which were near 12% of everything screened. Calls come from the whole dose curve; as a rule, active = well fitted curve in the direction sought with a large enough effect; inconclusive = small, poorly fitted or top-dose-only effect, or another doubt; inactive = no such curve, though single readings can be large; an effect the other way counts as inactive or inconclusive. Potency is the fitted concentration of half-maximal effect.

Cc1ccc(Nc2cc(C)nc3nncn23)c(C)c1 was read as G9a block 3.6%[59 µM], HP1b binding inh 30.3%, JMJD2A Tudor -8.5% and BAZ2B inh 7.4%.
`COc1ccc(C2C(C(=O)Nc3ccccc3OC)=C(C)Nc3c(C(=O)Nc4ccccc4)cnn32)c(OC)c1` (stereo not given) gave G9a block -22.6%[59 µM], HP1b binding inh 22.1%, JMJD2A Tudor -23.0% and BAZ2B inh -1.7%[57.1 µM].
CCCCN1C(=O)/C(=C/C=C2\SCCN2C)SC1=S was read as G9a block 12.6µM*, Sfp inh -20.1%, HP1b binding inh 28.2µM*, JMJD2A Tudor 35.5µM*, BAZ2B inh 10µM* and L3MBTL1 inh inconclusive.
Screening COc1cccc(CN(C)CC(=O)Nc2sc3c(c2C#N)CCC3)c1OC returned G9a block -33.3%, Sfp inh -27.9%, HP1b binding inh 40.3%, JMJD2A Tudor -7.7%, BAZ2B inh 79.4µM* and L3MBTL1 inh -27.7%.
`Oc1ccc2ccccc2c1CNc1ccc2ccccc2c1` gave HP1b binding inh inconclusive and JMJD2A Tudor 31.6µM*.
Screening Cc1ccn2cc(CNC(=O)c3cccc(C(F)(F)F)c3)nc2c1 returned G9a block -34.5%[59 µM], HP1b binding inh 19.5%, JMJD2A Tudor -15.9% and BAZ2B inh -2.9%.
For C/C(=N/NC(=O)c1ccc(Br)s1)c1ccncc1 the results were G9a block 70.8µM*, Sfp inh 10.4%, HP1b binding inh 31.6%, JMJD2A Tudor -12.4% and BAZ2B inh -20.0%.
For CCOc1cc(-c2sc(Nc3ccccc3)n[n+]2-c2ccc(F)cc2)ccc1OC the results were Sfp inh 3.3%, HP1b binding inh 37.7%, JMJD2A Tudor inconclusive, BAZ2B inh -4.5% and L3MBTL1 inh 3.1%.
`Oc1ccc2[nH]cnc2c1CN1CCCCC1` gave G9a block 5.62µM*, Sfp inh -18.3%, HP1b binding inh 23.7%, JMJD2A Tudor 4.1%, BAZ2B inh 11.4% and L3MBTL1 inh -4.4%.
For C/C(=N/NS(=O)(=O)c1ccc(Cl)cc1)c1cccc(O)c1 the results were G9a block 19.2%[59 µM], Sfp inh 7.3%, HP1b binding inh 16.6%, JMJD2A Tudor -6.2%, BAZ2B inh 0.8% and L3MBTL1 inh 5.8%.
Screening CC(=O)Nc1sc(N/N=C/c2ccc(O)cc2)nc1-c1ccc(C)cc1 returned G9a block 12.6µM*, Sfp inh -2.5%, HP1b binding inh 39.8µM*, JMJD2A Tudor 44.7µM*, BAZ2B inh inconclusive and L3MBTL1 inh -7.5%.
For CC1CCN(S(=O)(=O)c2ccc3c(ccc(=O)n3CC(=O)NCc3ccccc3Cl)c2)CC1 the results were G9a block -11.3%[59 µM], HP1b binding inh 22.0%[57 µM], JMJD2A Tudor inconclusive and BAZ2B inh -8.4%.
For COc1ccc(NC(=O)c2cc(-c3ccc(C)o3)nc3ccccc23)c(OC)c1 the results were HP1b binding inh 14.4% and JMJD2A Tudor inconclusive.
CCn1c(SCC(=O)N/N=C\c2ccccc2OCC(=O)O)nnc1-c1ccc(Cl)cc1 was read as G9a block inconclusive, Sfp inh 1.3%, HP1b binding inh 33.2%, JMJD2A Tudor 1.0%, BAZ2B inh -8.8% and L3MBTL1 inh 1.5%.
O=[N+]([O-])c1ccc(CN2CCC(Cc3ccccc3)CC2)cc1 was read as G9a block inconclusive, Sfp inh -20.1%, HP1b binding inh inconclusive, JMJD2A Tudor 28.2µM*, BAZ2B inh 50.1µM* and L3MBTL1 inh -5.4%.
For NCCCCCN the results were Sfp inh -4.2%.
For C=CCc1cccc2cc(C(=O)O)c(=O)oc12 the results were G9a block -11.6%, Sfp inh 12.9%, HP1b binding inh 11.3%, JMJD2A Tudor -4.8% and BAZ2B inh -38.1%.
For COC(=O)[C@@H]1C2CC3c4[nH]c5cc(OC)ccc5c4CCN3CC2C[C@H](OC(=O)c2cc(OC)c(OC)c(OC)c2)C1OC (stereo not given in full) the results were G9a block inconclusive and Sfp inh -16.5%.
O=C1CCCC(=O)C1C(=O)C1CCN(S(=O)(=O)c2ccccc2)CC1 was read as G9a block 13.7%, Sfp inh -10.1%, HP1b binding inh inconclusive, JMJD2A Tudor 56.2µM* and BAZ2B inh -13.1%.
`CC(C)OC(=O)C(=O)NNc1ccccc1` gave G9a block inconclusive, Sfp inh -23.3%, HP1b binding inh 31.9%, JMJD2A Tudor -9.0%, BAZ2B inh -37.4% and L3MBTL1 inh -6.8%.
`CCN(CC)c1ccc(/C=C2\CCC(/C=C(\C#N)C(=O)Nc3ccccc3F)=C2N2CCOCC2)cc1` gave G9a block inconclusive, Sfp inh 7.0%, HP1b binding inh inconclusive, JMJD2A Tudor inconclusive, BAZ2B inh inconclusive and L3MBTL1 inh -14.2%.
For CC1=NN(c2ccc(Cl)cc2)C(=O)C1C(c1ccccc1O)c1c(C)[nH]n(-c2ccc(Cl)cc2)c1=O (stereo not given) the results were G9a block 3.98µM*, Sfp inh 30.2%, HP1b binding inh inconclusive, JMJD2A Tudor 56.2µM*, BAZ2B inh 35.5µM* and L3MBTL1 inh -12.7%.
`O=C(CSc1nc2ccccc2o1)c1cc2ccccc2oc1=O` gave G9a block -18.8%[59 µM], Sfp inh 5.4%, HP1b binding inh 11.9%, JMJD2A Tudor -30.0%, BAZ2B inh -35.3% and L3MBTL1 inh -22.3%.
O=C(O)Cc1sc(Nc2ccc(F)cc2)nc1-c1cccs1 was read as G9a block 8.91µM*, Sfp inh 22.4µM*, HP1b binding inh inconclusive, JMJD2A Tudor inconclusive, BAZ2B inh inconclusive and L3MBTL1 inh -10.2%.
Screening C=CCn1c(SCc2nc3scc(-c4ccccc4)c3c(=O)[nH]2)nnc1-c1ccccc1F returned G9a block -8.3%[59 µM], Sfp inh 1.4%, HP1b binding inh 0.7%, JMJD2A Tudor -28.6%, BAZ2B inh -3.0% and L3MBTL1 inh -11.7%.
